ELG1 repair inh: inhibitors of ELG1-dependent DNA repair in HEK293T cells; HEK293T ELG1-luciferase reporter, luminescence, 16 h; DNA damage induced by 5-fluorouridine; Potency, µM (highest dose often 46.1 µM), for the others: at the top dose activity change, negative = inhibition, hits mostly inhibitors; 330,000 compounds, 2.3% hits; AID 504467; also: potency is read from the fitted curve at half-maximal effect; nearly all actives have a fitted effect of over 55% in size
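Quantitative HTS, concentration-response format. 2,000 cells/well co-treated with 5-fluorouridine and compound, 16 hr in 5% CO2 at 37 °C; ONE-Glo luminescence read after 30 min.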
VP16 counter: counter-screen for ROR gamma inhibitors: Gal4-VP16 reporter; Potency, µM (titrated, usually from 53.6 µM), without a hit: at the top dose activity, negative = inhibition, actives largely listed as inhibitors; Drosophila S2 Gal4-VP16 UAS-luciferase, luminescence, 20 h; 310,000 compounds, 3.5% hits;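 also: Gal4-VP16 expression switched on by copper sulfate through the metallothionein promoter; potency is read from the fitted curve at half-maximal effect; nearly all actives have a fitted effect of over 50% in size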
TDP1 cell noCPT: qHTS for Inhibitors of human tyrosyl-DNA phosphodiesterase 1 (TDP1): qHTS in cells in absence of CPT; 420,000 compounds, 15% hits; AID 686978, 2013; DT40 Tdp1-/- hTDP1 cells, no CPT, ATP luminescence, 48 h; Potency, µM (highest dose often 46.2 µM), without a hit: top-dose activity change, negative = growth inhibition, usual class: inhibitors; also: potency is read from the fitted curve at half-maximal effect; nearly all actives have a fitted effect of over 55% in size
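Chicken DT40 Tdp1-/- cells complemented with human TDP1, screened without camptothecin (DMSO vehicle only), 400 cells/well. Compounds pin-transferred, cells incubated at 37 °C for at least 48 hr. Growth read as ATP-dependent luminescence (CellTiter-Glo, 30 min at RT).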
RORgamma inh: ROR gamma (mouse) transcription inhibition. Drosophila S2 Gal4-RORgamma UAS-luciferase reporter, 20 h. Potency, µM (series often up to 53.6 µM), without a hit: at the top dose activity change, negative = inhibition, hits mostly inhibitors. 310,000 compounds, 5.4% hits; also: potency is read from the fitted curve at half-maximal effect; nearly all actives have a fitted effect of over 60% in size
Target sequence (P51450 whole entry, looked up, the tested form may be a part): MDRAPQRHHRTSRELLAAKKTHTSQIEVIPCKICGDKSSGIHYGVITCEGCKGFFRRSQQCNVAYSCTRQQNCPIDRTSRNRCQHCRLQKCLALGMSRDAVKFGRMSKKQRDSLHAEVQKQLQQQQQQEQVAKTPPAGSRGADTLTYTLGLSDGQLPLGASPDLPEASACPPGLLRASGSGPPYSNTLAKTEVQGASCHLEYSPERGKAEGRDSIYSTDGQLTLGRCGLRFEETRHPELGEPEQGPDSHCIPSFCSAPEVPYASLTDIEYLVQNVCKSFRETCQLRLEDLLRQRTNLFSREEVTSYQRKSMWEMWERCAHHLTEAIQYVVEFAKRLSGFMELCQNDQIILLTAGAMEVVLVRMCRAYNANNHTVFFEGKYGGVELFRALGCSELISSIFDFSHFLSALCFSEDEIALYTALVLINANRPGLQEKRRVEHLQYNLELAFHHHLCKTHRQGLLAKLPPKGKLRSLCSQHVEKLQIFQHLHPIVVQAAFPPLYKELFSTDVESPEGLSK
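Using a luciferase readout, inhibitors were identified by reduced reporter activity in Drosophila cells coexpressing a copper-inducible Gal4–ROR gamma fusion and UAS-driven Photinus luciferase, incubated 20 hr after 700 uM copper sulfate.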
IL1B secr inh: inhibitors of inflammasome signaling (IL-1 beta secretion); 360,000 compounds, 4.7% hits; activity change, % at 57.5 µM; THP-1 LPS/ATP IL-1B secretion, AlphaLISA, 16 h; active compounds read low; in the data active = activity change below about -50%; inconclusive = mostly about -30% to -49%
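Secreted IL-1B measured by AlphaLISA bead assay after 16 h compound exposure of THP-1 cells; compounds (final up to 57.5 uM) added 1 h before LPS (250 ng/mL) and ATP (1.25 mM) stimulation; lower signal means less secretion.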
TDP1 cell CPT: DT40-hTDP1 cell growth loss with CPT; AID 686979; Potency, µM (top dose mostly 46.2 µM), for the others: at the highest dose activity change, negative = growth inhibition, usual class: inhibitors; 420,000 compounds, 12% hits; chicken DT40 Tdp1-/-;hTDP1 cells + 20 nM CPT, ATP luminescence, 48 h; also: potency is read from the fitted curve at half-maximal effect; nearly all actives have a fitted effect of over 55% in size
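Chicken DT40 Tdp1-/- cells complemented with human TDP1, 400 cells/well, exposed to compounds plus 20 nM camptothecin for at least 48 h at 37 C; viability read as ATP content by CellTiter-Glo luminescence.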
An asterisk follows results filed as active; ? = inconclusive; nt = not tested or not shown; [ ] = remark or other dose. In the library only some 21% were active in any assay of this set; here they are far more common. Unless noted, calls follow the shape of the dose curve; as a rule, active = well fitted curve in the direction sought with a large enough effect; inconclusive = small, poorly fitted or top-dose-only effect, or another doubt; inactive = no such curve, though single readings can be large; an effect the other way counts as inactive or inconclusive. % is scaled to controls: 0 for no effect and ±100 for the full control effect.

SMILES	ELG1 repair inh	VP16 counter	TDP1 cell noCPT	RORgamma inh	IL1B secr inh	TDP1 cell CPT
CCc1nc2ccc(C(=O)NCCNC(C)=O)cn2c1N(CC)CCOC	nt	nt	-2%	nt	7	3%
CCOc1ccccc1CNC(=O)CCc1cn(Cc2ccc(Cl)cc2)c2ccccc12	nt	nt	16µM*	nt	nt	18µM*
Cc1cccc(NCCC(=O)c2ccc([N+](=O)[O-])cc2)c1C	-16%	-3%[10 µM]	?	5%	5	4.6µM*
CCc1ccc(C(CNC(=O)c2ccc3c(=O)n(-c4ccccc4F)c(=S)[nH]c3c2)N(C)C)cc1 (stereo not drawn)	-26%	?	23µM*	?	-82*	?
Nc1nn2cc(-c3ccccc3)nc2c2ccccc12	?	-13%	?	-22%	-100*	?
Nc1cccc(-c2c[nH]c3ncc(-c4cccnc4)cc23)c1	nt	nt	21µM*	nt	-55*	8.2µM*
O=C(NC(=S)Nc1cccc(O)c1)C12CC3CC(CC(C3)C1)C2	nt	nt	?	nt	0	?
COc1ccccc1Oc1ccc2c(c1)C(=O)N(c1cccc3ncccc13)C2=O	3%	10µM*	?	?	32	2%
Cc1ccccc1OCC(=O)NCC(=O)OCC(=O)c1ccc(-c2ccccc2)cc1	nt	nt	?	nt	nt	-1%
O=S(=O)(c1ccc(Oc2ccc(Cl)cc2)c(S(=O)(=O)N2CCCCC2)c1)N1CCCCC1	-3%	-8%	15µM*	-22%	13	?
COc1ccc(-c2[nH]c(-c3ccccc3)nc2SCC(=O)Nc2ccc3c(c2)OCO3)cc1	nt	nt	21µM*	nt	nt	?
CCC1=NN(C(=O)Cc2ccc([N+](=O)[O-])cc2)C(O)(C(F)(F)F)C1 (stereo not drawn)	2%	10%	?	?	0	-6%
O=C(Cc1cccs1)Nc1nnc(SCc2ccc(C(F)(F)F)cc2)s1	15%	-13%	?	10µM*	21	15µM*
Cc1ccc(NC(=S)N/N=C2/CCCCc3ccccc32)cc1	10%	-24%	?	3.5µM*	0	?
COc1ccc(CNc2oc(COc3ccccc3)nc2C#N)cc1	?	3%	?	?	-9	?
CN(C)c1ccc(NC(=O)c2cccc(C(=O)Nc3ccc(N(C)C)cc3)n2)cc1	?	?	6.5µM*	-25%	-56*	9.2µM*
CC1CN(C(=O)c2cccc(S(=O)(=O)N3CCOCC3)c2)CC(C)O1 (stereo not drawn)	7%	-5%	1%	-1%	17	-4%
CN(C)c1ccc(/C=C2\NC(=O)NC2=O)cc1	nt	nt	-18%	nt	nt	-11%
COc1cccc(-c2nc(CS(=O)(=O)CC(=O)Nc3ccccc3Cl)c(C)o2)c1	-6%	-16%	?	5%	21	?
CCN1c2ccccc2NC2C1C(C(C)=O)C(=O)N2c1ccc(Cl)cc1 (stereo not drawn)	-13%	-1%	16µM*	-39%	31	21µM*
CCOC(=O)C1=C(C)N(C)C(=S)NC1c1ccccc1Cl (stereo not drawn)	0%	?	2%	8.9µM*	-8	-6%
COc1ccccc1NC(=O)c1nnn(-c2ccc(F)cc2)c1C	nt	nt	12%	nt	nt	-16%
COc1ccccc1CNC(=O)CCC1N=C2c3ccccc3N=C(SCC(=O)Nc3ccc(N(C)C)cc3)N2C1=O (stereo not drawn)	nt	nt	21µM*	nt	nt	?
COc1ccc(CCC2=NCCN2C(CC(C)C)c2nc3ccccc3[nH]2)cc1 (stereo not drawn)	nt	nt	16µM*	nt	0	21µM*
O=C(CNC(=O)C(c1ccccc1)c1ccccc1)N/N=C\c1ccc(C(=O)O)cc1	?	-11%	-11%	1%	4	1%
SMILES	ELG1 repair inh	VP16 counter	TDP1 cell noCPT	RORgamma inh	IL1B secr inh	TDP1 cell CPT
COc1cccc(NC(=O)CN(C)C(=O)CSc2nc3ccccc3s2)c1	?	nt	?	nt	22	?
C/C(=N\Nc1nc2ccccc2nc1C)c1ccccc1O	1%	2µM*	0.092µM*	0.22µM*	32	0.13µM*
CCOC(=O)CNC(=O)c1cc2c(=O)n3cccc(C)c3nc2n1C	nt	nt	-2%	nt	nt	-3%
CC(C)(C)c1ccc(CC(=O)N2CCC2(C)C(=O)NCc2ccc3c(c2)OCO3)cc1 (stereo not drawn)	nt	nt	?	nt	-12	?
O=C1SC(SCc2ccccc2)=N/C1=C\c1ccc(C(=O)O)cc1	3%	0%	-9%	3%	-58*	27%
COc1ccc(/C=C\c2nc(=O)c3ccccc3o2)cc1	?	?	7.3µM*	-17%	-4	?
CC1Cc2nc(SCC(=O)N3CCCc4ccccc43)n(C)c(=O)c2S1 (stereo not drawn)	23µM*	-21%	13µM*	?	12	?
COc1ccc(C(=O)NNc2ccccc2)cc1	?	3%	21%	30%	6	18%
CSc1ncc(Cl)c(C(=O)Nc2ccc(C)c(C)c2)n1	4%	-10%	-7%	1%	18	-7%
COc1ccc(NS(=O)(=O)c2ccc(OC)c(OC)c2)cc1OC	-12%	-4%	?	?	28	-11%
COc1ccc(CCNC(=O)C(=O)NCC(c2ccco2)S(=O)(=O)c2ccc(C)cc2)cc1 (stereo not drawn)	nt	nt	-29%	nt	nt	-23%
COc1ccc(CNc2nc(-c3cccc(NS(C)(=O)=O)c3)nc3ccccc23)c(OC)c1	nt	-4%	?	15%	nt	?
COC(=O)c1sccc1NC(=O)CC1C(=O)NCCN1C(=O)Nc1ccccc1 (stereo not drawn)	?	-10%	-7%	13%	20	2%

From PubChem
